Bioassay records (PubChem BioAssay)
This is a sample that favours compounds with a hit; in the whole collection about 4.2% have one here.
PfHsp90 yeast 2: growth inhibition of yeast expressing Plasmodium Hsp90; S. cerevisiae expressing PfHsp90, BacTiter-Glo ATP, 48 h; yeast lacking PDR1 and PDR3 efflux regulators; AID 504621; 310,000 compounds, 0.32% hits; inhibition, % at 9.4 µM;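 active = every replicate shows inhibition above about 80%, whatever the replicate mean, limit read from the data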
TIM10 inh: growth inhibitors of TIM10 yeast strain; 330,000 compounds, 1.4% hits; inhibition, % at 10 µM; S. cerevisiae TIM10 strain growth, BacTiter-Glo luminescence, 24 h;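 active = inhibition of 40% or more at the single tested concentration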;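 note: wild-type TIM10 isogenic control strain grown at permissive 25 °C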
tim10-1 inh: growth inhibitors of tim10-1 mutant yeast; S. cerevisiae tim10-1 ts strain growth, BacTiter-Glo, 24 h; AID 463190; 330,000 compounds, 2.2% hits; inhibition, % at 20 µM;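 active = inhibition of at least 40%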;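 note: mutant grown at 25 °C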
tim23-1 inh: tim23-1 yeast growth inhibition; S. cerevisiae tim23-1 growth, BacTiter-Glo luminescence, 24 h; inhibition, % at 20 µM; 330,000 compounds, 1.3% hits; AID 463212;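 active = growth inhibition of the mutant yeast at or above 50%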;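 note: temperature-sensitive mutant grown at 25 °C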
NALP3 yeast inh: NALP3 inhibition in yeast; inhibition, % at 10 µM; 330,000 compounds, 0.39% hits; Yeast reconstituted NLRP3/ASC/caspase-1, beta-gal luminescence, 24 h;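 active = inhibition of 50% or more; inactive = inhibition below 50%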
NALP1 inh: blocks the NALP1 inflammasome reconstituted in yeast; S. cerevisiae NALP1/ASC/caspase-1 growth, X-gal OD620, 72 h; inhibition, % at 10 µM; 280,000 compounds, 0.61% hits; in the data active = inhibition mostly above about 24%, no sharp cut-off; inactive = mostly below about 32%
tim10-1 confirm: confirmation of tim10-1 mutant yeast growth inhibitors; shares compounds with tim10-1 inh; S. cerevisiae tim10-1 ts strain growth, BacTiter-Glo, 24 h; inhibition, % at 20 µM; 7,400 compounds, 56% hits; AID 463213;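 active = inhibition of yeast growth at or above a set limit in either of two repeat tests at 20 µM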;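 note: tim10-1 mutant grown at permissive 25 °C to find synthetic lethal compounds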
TIM10 conf: confirmation of TIM10 yeast growth inhibitors. 4,600 compounds, 63% hits. S. cerevisiae tim10 strain growth, BacTiter-Glo luminescence, 24 h. shares compounds with TIM10 inh. inhibition, % at 10 µM;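 active = inhibition of yeast growth at or above a set limit in either of two replicates at 10 µM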; note: this counterscreen used the strain with wild-type TIM10
tim23-1 confirm: confirmation of tim23-1 mutant yeast growth inhibitors; shares compounds with tim23-1 inh; S. cerevisiae tim23-1 growth, BacTiter-Glo luminescence, 24 h; inhibition, % at 20 µM; 4,400 compounds, 83% hits;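 active = inhibition above about 39% in either of two replicate wells at 20 µM, limit read from the data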;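 note: temperature-sensitive tim23-1 mutant grown at 25 °C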
Large screens that a line does not name were inactive (follow-up assays come after a bar, where shown).

CC1=NN(c2ccc(Cl)cc2)C(=O)C1C(c1cccc(O)c1)c1c(C)[nH]n(-c2ccc(Cl)cc2)c1=O (centres undefined)	tim10-1 inh 48.0, tim23-1 inh 57.1 | tim10-1 confirm inactive | tim23-1 confirm 51.4
N=C1C(c2nc3ccccc3c(=O)[nH]2)=C(O)CN1CCO	none
Cc1c(N=Cc2cc(Br)cc(Br)c2O)cccc1C(=O)O	PfHsp90 yeast 2 102.5, TIM10 inh 42.5, tim10-1 inh 59.4, tim23-1 inh 83.4, NALP1 inh 57.6 | tim10-1 confirm 50.5 | TIM10 conf inactive | tim23-1 confirm 89.9
NC(=O)NOCc1ccccc1	none
CN(CC(=O)Nc1ccc(C#N)cc1)Cc1ccc(Cl)cc1	none
O=C(CSC(=S)N1CCCC1)N(Cc1nnc(-c2ccccc2Cl)o1)C1CC1	none (no result: NALP1 inh)
Cc1ccsc1C(=O)N/N=C/C=C/c1ccccc1[N+](=O)[O-]	TIM10 inh 62, tim10-1 inh 48 | tim10-1 confirm 48 | TIM10 conf inactive
O=S(=O)(Nc1cccc2c1CCCC2)c1ccc(Cl)cc1	none
Cc1ccc(S(=O)(=O)/N=C2\C=C(Nc3ccc(O)cc3)C(=O)c3ccccc32)cc1	tim10-1 inh 64, tim23-1 inh 51 (no result: NALP1 inh) | tim10-1 confirm 74 | tim23-1 confirm 70
COc1cc(CCC(=O)OCc2nnc(-c3ccccc3)o2)cc(OC)c1OC	none
Cn1/c(=N/NC(=O)c2ccccc2F)sc2ccccc21	none
CCOc1ccc2nc(N/C(N)=N/C(=S)Nc3ccc(C)c(C)c3)nc(C)c2c1	none
O=C(CN1CC(c2ccccc2)CC1=O)N/N=C/c1cc(Br)ccc1O (centres undefined)	tim10-1 inh 41.3, tim23-1 inh 56.1 | tim10-1 confirm inactive | tim23-1 confirm 50.3
O=Cc1c[nH]c2cccc(OCc3ccccc3)c12	tim10-1 inh 59, tim23-1 inh 54 (no result: NALP1 inh) | tim10-1 confirm 30 | tim23-1 confirm inactive
O=C(Nc1cccc([N+](=O)[O-])c1)c1cccc(C(=O)Nc2cccc([N+](=O)[O-])c2)c1	none
COC(=O)c1ccccc1NC(=O)CCS(=O)(=O)c1ccc(Br)s1	tim10-1 inh 44, tim23-1 inh 55 (no result: PfHsp90 yeast 2) | tim10-1 confirm 44 | tim23-1 confirm 47
CCOC(=O)N1CCC2(CC1)C(C(=O)C13CC4CC(CC(C4)C1)C3)C2(C#N)C#N (centres undefined)	TIM10 inh 63, tim10-1 inh 54 | tim10-1 confirm 54 | TIM10 conf 45
O=C(NC1CC1)c1ccc2c(Cl)c3c(nc2c1)CCCC3	none (no result: PfHsp90 yeast 2)
COc1ccc(C2=NNC(c3cccnc3)=Nc3ccccc32)cc1	none
O=Cc1coc2c(ccc3ccccc32)c1=O	TIM10 inh 58.1, tim10-1 inh 41.3 (no result: PfHsp90 yeast 2) | tim10-1 confirm 34.2 | TIM10 conf 78.5
OCCN1CCN(CC(O)COc2ccc(C34CC5CC(CC(C5)C3)C4)cc2)CC1 (centres undefined)	none
CCc1c(C)c2c(C)nn(-c3ccccc3)c2oc1=O	TIM10 inh 42, tim10-1 inh 55 | tim10-1 confirm 54 | TIM10 conf inactive
COc1ccccc1NC(=O)Nc1ccc(-n2ccc(C(F)(F)F)n2)cc1	tim10-1 inh 54, tim23-1 inh 64 | tim10-1 confirm 50 | tim23-1 confirm 60
CCCNC(=O)NCCc1c(C)[nH]c2ccccc12	none
O=S(=O)(Nc1ccc(F)cc1Cl)c1ccc(-c2cnc(C3CC3)o2)cc1	tim10-1 inh 53.2, tim23-1 inh 54.6 | tim10-1 confirm inactive | tim23-1 confirm 48.9
O=C(Nc1nc(-c2ccccn2)cs1)c1ccc(Br)s1	PfHsp90 yeast 2 126, tim10-1 inh 53, tim23-1 inh 56 | tim10-1 confirm 34 | tim23-1 confirm 47
Cc1ccc(N2C(=O)CC(Sc3ccccc3C(=O)O)C2=O)cc1C (centres undefined)	TIM10 inh 43.1, tim10-1 inh 41.9, NALP1 inh 35.7 | tim10-1 confirm 47.2 | TIM10 conf 39.8
COc1ccc(-c2coc3cc(O)cc(O)c3c2=O)cc1	tim10-1 inh 53, tim23-1 inh 68 | tim10-1 confirm 37 | tim23-1 confirm 64
COc1cccc(-c2nc(NC(C)C)c3ccccc3n2)c1O	tim10-1 inh 57, tim23-1 inh 55 (no result: PfHsp90 yeast 2) | tim10-1 confirm 45 | tim23-1 confirm 52
O=C1CCCc2c1[nH]c1ccccc21	none (no result: PfHsp90 yeast 2)
CSc1nnc2n(C)c3c(c(=O)n12)C1(CCCC1)Cc1ccccc1-3	TIM10 inh 40.5, tim10-1 inh 45.4, tim23-1 inh 62.4 | tim10-1 confirm inactive | TIM10 conf 34.6 | tim23-1 confirm 49.8
COC(=O)CCN(Cc1ccccc1)S(=O)(=O)c1ccccc1Br	none (no result: NALP3 yeast inh, NALP1 inh)
COCCn1c(-c2ccc(OC)cc2)cnc1SCC(=O)Nc1ccc(OC)cc1OC	none
COc1ccc(CN2[C@@H](CC(C)=O)c3ccc(/C=C/C(C)=O)cc3S2(=O)=O)cc1	TIM10 inh 55, tim10-1 inh 55 (no result: PfHsp90 yeast 2, NALP1 inh) | tim10-1 confirm 51 | TIM10 conf 55
COC(=O)N1C(=O)[C@](c2ccsc2)(C(C)C)N1C(=O)OC	none
CCCNC(=O)c1onc(CS(=O)(=O)c2cc(C)cc(C)c2)c1C(=O)NCCC	none (no result: NALP1 inh)
CC(=O)Nc1cccc(C(=O)OC(C)C(=O)NC(=O)NC2CCCCC2)c1 (centres undefined)	none (no result: PfHsp90 yeast 2, NALP1 inh)
COc1ccc(CCNS(=O)(=O)c2ccc3c(c2)OCCO3)cc1	TIM10 inh 49, tim10-1 inh 50, tim23-1 inh 59 | tim10-1 confirm 42 | TIM10 conf inactive | tim23-1 confirm 56
O=c1[nH]c2ccc(Cl)cc2c(-c2ccccc2)c1SC(=S)N1CCOCC1	none
CCN1CC(CN(C)Cc2cn(-c3cccc(C)c3)nc2-c2cccc(F)c2)CC1=O (centres undefined)	none
CC(C)S(=O)(=O)c1cnc(-c2ccccn2)nc1N	none
CNC(=S)Nc1ccc(C23CC4CC(CC(C4)C2)C3)cc1	TIM10 inh 50.2, tim10-1 inh 61.8, tim23-1 inh 62.8 | tim10-1 confirm 47.8 | TIM10 conf 39.4 | tim23-1 confirm 78.8
C[C@@H]1CC[C@]2(O[C@H](CCO)C[C@H](O)[C@H]2O)O1	none (no result: PfHsp90 yeast 2, NALP1 inh)
